Screening results deposited in PubChem BioAssay by several laboratories.
Calb FLC: affects C. albicans growth with fluconazole | C. albicans CaCi-2 (fluconazole-resistant clinical isolate) + fluconazole, Alamar Blue growth, 48 h | actives 0.57% (n = 300,000) | growth inhibition, % (no concentration beside the values);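 active means growth inhibition above about 58% in most replicates, limit read from the data, passing the limit was not always enough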;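 further: all wells also contain fluconazole at 8 µg/ml as a sub-toxic cotreatment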
Rin1-Abl PPI inh: blocks binding of human Rin1 to Abl. P00519+Q13671. TR-FRET Rin1/Abl binding, biochemical. inhibition, % at 7.35 µM. actives 0.4% (n = 360,000). AID 588664; in the data active means inhibition above about 5%, passing the limit was not always enough
Target sequence (P00519 whole entry, looked up): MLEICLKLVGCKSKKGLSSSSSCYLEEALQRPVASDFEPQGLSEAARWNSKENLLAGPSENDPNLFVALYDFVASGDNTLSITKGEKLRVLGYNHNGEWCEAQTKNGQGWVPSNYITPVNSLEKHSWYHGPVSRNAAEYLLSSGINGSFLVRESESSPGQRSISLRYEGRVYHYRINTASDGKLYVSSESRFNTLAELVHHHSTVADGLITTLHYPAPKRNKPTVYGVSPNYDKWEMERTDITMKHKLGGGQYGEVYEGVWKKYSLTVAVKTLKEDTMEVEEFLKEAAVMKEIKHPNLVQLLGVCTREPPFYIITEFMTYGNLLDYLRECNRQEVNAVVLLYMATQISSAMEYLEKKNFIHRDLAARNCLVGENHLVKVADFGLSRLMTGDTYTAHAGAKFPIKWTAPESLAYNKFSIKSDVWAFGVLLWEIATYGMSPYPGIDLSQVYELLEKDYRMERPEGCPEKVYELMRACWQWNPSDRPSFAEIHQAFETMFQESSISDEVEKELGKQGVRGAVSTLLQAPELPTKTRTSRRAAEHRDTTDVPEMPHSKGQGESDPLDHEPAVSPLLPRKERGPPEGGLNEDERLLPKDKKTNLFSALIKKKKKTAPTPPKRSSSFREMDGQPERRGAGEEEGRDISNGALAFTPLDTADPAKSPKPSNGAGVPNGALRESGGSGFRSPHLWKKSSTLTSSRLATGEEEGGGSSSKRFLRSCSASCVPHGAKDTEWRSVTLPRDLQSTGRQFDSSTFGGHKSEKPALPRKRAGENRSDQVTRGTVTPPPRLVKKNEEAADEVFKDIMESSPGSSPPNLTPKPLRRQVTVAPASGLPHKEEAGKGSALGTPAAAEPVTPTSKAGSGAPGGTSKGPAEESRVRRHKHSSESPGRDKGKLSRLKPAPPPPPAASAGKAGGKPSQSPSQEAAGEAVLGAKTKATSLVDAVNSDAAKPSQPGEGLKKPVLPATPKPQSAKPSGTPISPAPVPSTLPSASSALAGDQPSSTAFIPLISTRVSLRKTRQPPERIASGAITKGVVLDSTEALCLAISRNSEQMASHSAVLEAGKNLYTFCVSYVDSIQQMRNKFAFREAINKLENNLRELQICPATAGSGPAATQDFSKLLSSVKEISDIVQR
Target sequence (Q13671 whole entry, looked up): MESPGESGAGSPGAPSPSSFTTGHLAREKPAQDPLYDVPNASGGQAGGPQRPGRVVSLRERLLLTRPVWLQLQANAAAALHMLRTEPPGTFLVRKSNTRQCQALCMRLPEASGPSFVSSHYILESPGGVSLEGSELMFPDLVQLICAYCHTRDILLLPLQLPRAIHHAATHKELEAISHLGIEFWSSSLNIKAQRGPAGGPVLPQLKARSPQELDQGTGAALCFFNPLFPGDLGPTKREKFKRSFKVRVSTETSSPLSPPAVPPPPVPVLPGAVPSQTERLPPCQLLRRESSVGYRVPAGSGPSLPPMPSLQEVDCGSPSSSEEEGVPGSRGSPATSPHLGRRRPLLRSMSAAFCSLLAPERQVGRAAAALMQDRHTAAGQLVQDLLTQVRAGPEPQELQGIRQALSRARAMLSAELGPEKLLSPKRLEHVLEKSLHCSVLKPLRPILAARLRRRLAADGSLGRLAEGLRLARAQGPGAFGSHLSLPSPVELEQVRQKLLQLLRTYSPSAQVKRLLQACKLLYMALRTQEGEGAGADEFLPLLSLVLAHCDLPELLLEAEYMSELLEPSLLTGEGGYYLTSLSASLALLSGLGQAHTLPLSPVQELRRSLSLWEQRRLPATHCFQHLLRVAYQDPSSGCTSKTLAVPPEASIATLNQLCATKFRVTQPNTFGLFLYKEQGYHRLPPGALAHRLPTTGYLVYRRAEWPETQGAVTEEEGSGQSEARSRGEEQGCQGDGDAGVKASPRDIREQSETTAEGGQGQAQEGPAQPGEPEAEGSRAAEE
IDE cell activ: IDE (human) activation, cell-based; P14735; HEK cells, FAbeta-B cleavage, fluorescence polarization; 0% vehicle, 100% cell-free pure enzyme wells; activation, % at 5.96 µM; actives 0.073% (n = 340,000);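 active means activation above the mean of all tested compounds plus 3 SD, set per screening campaign, cut at about 17% in these data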
TPT1 inh: blocks Candida albicans tRNA 2'-phosphotransferase; recombinant caTPT1, FP RNA substrate dephosphorylation; inhibition, % at 5 µM; actives 0.81% (n = 300,000); AID 1962;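 active means inhibition above the mean of all tested compounds plus 3 SD, set per screening campaign, cut at about 24% in these data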
IDE inh: inhibitors of human insulin-degrading enzyme in cells; P14735; HEK cells, FAbetaB cleavage, fluorescence polarization; inhibition, % at 5.59 µM; actives 0.41% (n = 320,000); AID 434962;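 active means percent inhibition above the average of all tested compounds plus 3 SD, set per screening campaign, cut at about 16% in these data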;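 further: IDE supplied by intact live HEK cells; FP after avidin binding of uncleaved biotin substrate so inhibition keeps polarization high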
Rpn11 block: blocks the human proteasome subunit Rpn11. O00487. human 26S proteasome, Ub4-pepOG fluorescence polarization; 20S core pre-blocked with epoxomicin. inhibition, % at 20 µM. actives 0.59% (n = 360,000);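 active means inhibition at 20 µM, scaled to each plate's controls, above about 33%, limit read from the data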
Large screens that a line does not name were inactive. Compounds with a hit are over-represented: about 2.3% of the library has one in this group of screens.

CCN(CC)CCNC(=O)c1ccc(NC(=O)COc2ccc3c(c2)CCC3)cc1	none (no result: Calb FLC, TPT1 inh)
CCOC(=O)c1ccc(Oc2nc(NC(C)(C)C)nc(N(C)C)n2)cc1	Calb FLC 91
CCCc1ccc(OCC(O)CN2CCCC2)cc1 (configuration not stated)	none (no result: TPT1 inh, IDE inh)
COc1cccc(CNC(=O)c2ccc(Cl)c(S(=O)(=O)N3CCOCC3)c2)c1	none (no result: Calb FLC, TPT1 inh)
O=C(O)c1ccccc1NS(=O)(=O)c1cccc(C(F)(F)F)c1	none
Cc1cc(NC(c2ccc(Cl)cc2)c2ccc3cccnc3c2O)no1 (configuration not stated)	Calb FLC 101
CC(C)C(=O)NC(c1ccc(Cl)cc1Cl)c1ccc2cccnc2c1O (configuration not stated)	none
COc1ccc(S(=O)(=O)Nc2cccc3c2O[C@H](CN(C)Cc2ccncc2)[C@@H](C)CN([C@H](C)CO)C3=O)cc1	none (no result: Calb FLC, TPT1 inh)
CSc1cccc(N2CC(C(=O)N(CC(C)C)c3c(N)n(Cc4ccccc4)c(=O)[nH]c3=O)CC2=O)c1 (configuration not stated)	none
O=c1[nH]cc(N=Cc2cc([N+](=O)[O-])ccc2O)c(=O)[nH]1	Calb FLC 93 (no result: Rin1-Abl PPI inh, IDE cell activ, Rpn11 block)
CCOc1ccc(N2C(=O)CC(N3CCN(c4ccccc4F)CC3)C2=O)cc1 (configuration not stated)	none
O=C(Cc1nc2ccccc2s1)c1ccc(O)cc1O	Calb FLC 91 (no result: Rin1-Abl PPI inh, IDE cell activ, Rpn11 block)
CCOc1ccc2nc(SCC(=O)NCc3ccccc3OC)[nH]c2c1	none
COc1ccc(N(C(=O)c2snc(C(N)=O)c2N)C(C(=O)NCC2CCCO2)c2ccc3ncccc3c2)cc1OC (configuration not stated)	none
O=C(CS(=O)(=O)c1ccccc1)Nc1ncc([N+](=O)[O-])s1	none
CCc1nc(SCc2ccccc2C#N)n[nH]1	none (no result: TPT1 inh, IDE inh)
O=C(c1[nH]c(C(F)(F)F)nc1-c1ccccc1)N1CCC(C(O)(c2ccccc2)c2ccccc2)CC1	none (no result: Calb FLC, IDE cell activ, TPT1 inh, IDE inh)
O=C(OCCOc1ccc(Br)cc1)c1ccc(Cl)nc1	Calb FLC 109.5
COc1cc(/C=C2\CCC/C(=C\c3ccc(O)c(OC)c3)C2=O)ccc1O	none
CCCn1c(NC(=S)Nc2ccccc2)nc2ccccc21	none
Cc1ccc(S(=O)(=O)c2ccccc2)cc1S	IDE inh 26 (no result: Rin1-Abl PPI inh, IDE cell activ, Rpn11 block)
COC(=O)C1=C(O)/C(=C\c2ccc(OCC(=O)Nc3ccccc3OC)cc2)N=C1C	none
Fc1ccc(N/N=C/c2cccnc2)c(F)c1	Calb FLC 112
O=Nc1c(O)c2ccccc2c2ccccc12	Calb FLC 94.3
CCOc1ccc2c(c1)C(C)=CC(C)(C)N2S(=O)(=O)c1ccc(C)cc1	Calb FLC 113 (no result: TPT1 inh, IDE inh)
CN1CCN(c2ccccc2NC(=O)c2ccc3c(c2)OCCO3)CC1	none
CCC1(C(N)=O)CC2C=CC1C2 (configuration not stated)	none (no result: Calb FLC, TPT1 inh, IDE inh)
O=C(Cc1ccccc1)Nc1ccc(NC(=O)c2ccccc2)nc1	none
c1ccc(CC2CCN(c3ncnc4sccc34)CC2)cc1	Calb FLC 97 (no result: TPT1 inh, IDE inh)
COc1ccc2ccccc2c1C(O)c1nccn1C (configuration not stated)	IDE cell activ 21
CCc1ccc2nc(N3C(=O)C(O)=C(C(=O)c4ccco4)C3c3cccs3)sc2c1 (configuration not stated)	Rpn11 block 57
Cc1c(C(=O)NCc2ccccn2)sc2nc(-c3ccccc3)cn12	none
CC[C@H](C)Cc1cn([C@@H](CCCN=C(NC(=O)OC(C)(C)C)NC(=O)OC(C)(C)C)C(=O)NCCCCCCCCCCC(=O)N2CCN(C(=O)OC(C)(C)C)CC2)nn1	Calb FLC 86.3
Cc1ccc(NC2=CC(=O)C(=O)c3ccccc32)cc1	Calb FLC 101
COc1ccc(-c2cc(C)no2)cc1S(=O)(=O)N(C)c1cccc(C)c1	Calb FLC 92
CCOC(=O)C1CCN(CC(O)COc2ccc(S(=O)(=O)N3CCCC3)cc2[N+](=O)[O-])CC1 (configuration not stated)	none (no result: Calb FLC, TPT1 inh, IDE inh)
CC(C)c1ccc2c(c1)CCC1C(C)(CN)CCCC21C (configuration not stated)	Calb FLC 87
Cc1ccc2nc(N3C(=O)C(O)=C(C(=O)c4cc5ccccc5o4)C3c3cccs3)sc2c1 (configuration not stated)	Rpn11 block 56
O=C(NN1C(=O)/C(=C/c2cc([N+](=O)[O-])ccc2O)SC1=S)c1ccccc1O	TPT1 inh 52.6 (no result: Rin1-Abl PPI inh, IDE cell activ, Rpn11 block)
